Source: PubChem BioAssay (National Center for Advancing Translational Sciences (NCATS))
Sampled rows, rich in hits. Any-hit rate of the full collection: about 11%.
HP1b binding inh = HTS for Inhibitors of HP1-beta Chromodomain Interactions with Methylated Histone Tails | Chromobox protein homolog 1 (Homo sapiens), P83916 | AlphaScreen HP1-beta / biotin-H3K9me3 peptide binding | Potency, µM (top dose mostly 114 µM), usual class: inhibitors | 0.56% of 390,000 active | AID 540317, 2011; also: nearly all actives have a fitted effect of over 70% in size
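AlphaScreen: HP1-beta (50 nM) preformed 30 min with biotin-H3(1-18)K9me3 peptide (50 nM) in PBS pH 7.4, 0.01% Tween-20. Compound added for 30 min at RT, then streptavidin donor/nickel chelate acceptor beads (10 ug/mL) for 30 min.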
JMJD2A Tudor inh = qHTS Assay for Inhibitors of JMJD2A-Tudor Domain; Lysine-specific demethylase 4A (Homo sapiens), O75164; AlphaScreen JMJD2A-Tudor / H3K4me3 peptide binding; Potency, µM (titrated, usually from 114 µM), hits mostly inhibitors; 4.4% of 390,000 active; also: nearly all actives have a fitted effect of over 50% in size
BAZ2B inh = qHTS Assay for Inhibitors of BAZ2B. Bromodomain adjacent to zinc finger domain protein 2B (Homo sapiens), Q9UIF8. AlphaScreen BAZ2B-H3K14Ac peptide displacement. Potency, µM (top dose mostly 114 µM), actives largely listed as inhibitors. 4.4% of 360,000 active; also: nearly all actives have a fitted effect of over 60% in size
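Compounds, titrated to a top concentration of 110 uM, were incubated 30 min at room temperature with preformed BAZ2B/acetyl-K14 H3 peptide complex (50 nM each). Proximity signal was measured by AlphaScreen after 20 min with beads.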
PI5P4K alpha inh = qHTS for Inhibitors of phosphatidylinositol 5-phosphate 4-kinase (PI5P4K). Phosphatidylinositol 5-phosphate 4-kinase type-2 alpha (Homo sapiens), P48426. PI5P4Kalpha enzyme, ADP-Glo luminescence, 60 min; active compounds read low. max response, %. 1.2% of 330,000 active. AID 652105, 2013; active = max response of -50% or lower; inconclusive = between -30% and -50%; inactive = -30% or higher; also: value at the top dose of about 77 µM
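PI5P4Kalpha ADP-Glo assay; 5 microM ATP final; 60 min RT reaction; HEPES pH 7.4/EGTA/CHAPS, 5% DMSO; controls lacking substrate or enzyme; luminescent end-point.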
L3MBTL1 inh = qHTS Assay for the Inhibitors of L3MBTL1. Lethal(3)malignant brain tumor-like protein 1 (Homo sapiens), Q9Y468. AlphaScreen L3MBTL1–H3K9me1 peptide binding. Potency, µM (titrated, usually from 57.1 µM), actives largely listed as inhibitors. 0.66% of 230,000 active; also: nearly all actives have a fitted effect of over 60% in size
Target sequence (Q9Y468 whole entry, looked up): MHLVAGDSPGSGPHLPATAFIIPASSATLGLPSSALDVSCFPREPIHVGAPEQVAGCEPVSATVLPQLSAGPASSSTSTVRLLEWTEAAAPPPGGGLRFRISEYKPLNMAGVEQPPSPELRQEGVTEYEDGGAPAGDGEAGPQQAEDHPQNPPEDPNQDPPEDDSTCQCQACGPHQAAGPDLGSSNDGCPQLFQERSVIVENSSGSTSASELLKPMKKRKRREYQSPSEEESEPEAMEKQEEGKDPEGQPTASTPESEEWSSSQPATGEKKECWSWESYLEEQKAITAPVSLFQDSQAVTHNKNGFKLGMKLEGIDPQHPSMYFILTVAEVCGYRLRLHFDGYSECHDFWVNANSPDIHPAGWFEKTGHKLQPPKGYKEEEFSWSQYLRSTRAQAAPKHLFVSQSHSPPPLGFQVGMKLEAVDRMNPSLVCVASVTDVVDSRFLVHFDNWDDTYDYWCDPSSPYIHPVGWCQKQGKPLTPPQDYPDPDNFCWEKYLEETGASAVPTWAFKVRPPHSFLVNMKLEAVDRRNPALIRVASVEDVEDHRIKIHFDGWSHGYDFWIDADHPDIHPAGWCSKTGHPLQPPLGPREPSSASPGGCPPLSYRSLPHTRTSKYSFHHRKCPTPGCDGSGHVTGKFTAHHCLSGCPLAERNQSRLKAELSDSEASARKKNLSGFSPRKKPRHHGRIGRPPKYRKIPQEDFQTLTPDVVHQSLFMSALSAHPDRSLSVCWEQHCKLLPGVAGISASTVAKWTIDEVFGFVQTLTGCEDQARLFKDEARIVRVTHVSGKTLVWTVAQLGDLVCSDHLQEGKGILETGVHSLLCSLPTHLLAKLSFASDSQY
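AlphaScreen proximity signal between nickel-chelate acceptor and streptavidin donor beads (final 10 ug/mL) reports binding of 50 nM L3MBTL1 to 75 nM biotin-H3 K9me1 peptide; complex incubated with compounds 30 min at room temperature; cefsulodin titration as control.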
G9a block = qHTS Assay for Inhibitors of Histone Lysine Methyltransferase G9a | Histone-lysine N-methyltransferase EHMT2 (Homo sapiens), Q96KQ7 | G9a H3K9 monomethylation, AlphaScreen, 2 h | Potency, µM (titrated, usually from 102 µM), usual class: inhibitors | 8.8% of 350,000 active; also: nearly all actives have a fitted effect of over 75% in size
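Methyltransferase reactions run at room temperature for 2 h (20 nM enzyme, 500 nM biotin-H3K9 peptide, 20 uM SAM) after a 15 min compound preincubation; product detected by AlphaScreen beads and anti-H3K9me1 antibody.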
A number is an active result; . = inactive; ? = inconclusive; / = no result shown; [ ] = another dose, or the depositor's remark. Unless noted, calls follow the shape of the dose curve; as a rule, active = well fitted inhibition curve with a large enough effect; inconclusive = small, poorly fitted or top-dose-only effect; inactive = no such curve, though single readings can be large or run the other way.

SMILES	HP1b binding inh	JMJD2A Tudor inh	BAZ2B inh	PI5P4K alpha inh	L3MBTL1 inh	G9a block
O=C(CSc1nc2c(c(=O)n1-c1ccc(F)cc1)SCC2)Nc1ccc2c(c1)OCO2	.	.	/	/	/	/
Cc1nn(C)c(C)c1NC(=S)Nc1ccc(S(=O)(=O)Nc2ncccn2)cc1	.	.	.	.	/	71µM
O=c1c(-c2ccc(F)c(F)c2)nc2cncnc2n1Cc1ccccc1	/	/	/	/	/	.[12.7 µM]
CCc1noc(-c2ccc(N(C)Cc3ccc(OC)cc3)c([N+](=O)[O-])c2)n1	.	.	.	/	/	.
Cc1cc2nn(-c3ccc(Cl)cc3)nc2cc1N	.	.	?	.	/	13µM
C#CCSc1nnc(-c2ccc(OC)cc2)o1	.	.	.	.	/	45µM
Cc1ccc2cccc(NC(=S)NC(=O)c3ccnn3C)c2n1	.	?	.	.	.	.
Cc1cccc(C)c1NC(=O)CSc1nnc(NC(=O)CN2CCOCC2)s1	.	89.1µM	?	.	.	.[0.0925 µM]
CCOC(=O)c1cnc2ccc(OCC)cc2c1N1CCN(c2cccc(Cl)c2)CC1	.	.	?	/	/	.
Clc1ccccc1-c1nn2c(-c3cc(-c4ccccc4)n[nH]3)nnc2s1	.	.	/	/	/	/
CC(=O)N1CCN(C(=S)c2ccc([N+](=O)[O-])cc2)CC1	.	?	.	.	.	22µM
CN(C)c1ncc2nc(-c3cc(F)cc(F)c3)c(=O)n(C[C@H]3CCCO3)c2n1	/	/	/	/	/	.[0.501 µM]
Cc1cc(C)cc(OCCn2ccnc2)c1	.	.	.	.	/	.
CCOc1cccc(C2C(C(=O)c3ccc(C)o3)=C(O)C(=O)N2c2nnc(C)s2)c1 (stereo not given)	?	1.12µM	/	.	/	/
O=C(CC1C(=O)NCCN1Cc1ccccc1)NC1CCCCCC1 (stereo not given)	.	.	.	.	/	.
COC(=O)c1sccc1S(=O)(=O)N(CC(=O)NCc1ccc(F)cc1)c1ccccc1	.	.	.	/	/	.
CS(=O)(=O)c1nc([N+](=O)[O-])nn1CCCc1ccccc1	.	.	/	.	/	/
O=C(NCc1ccc2c(c1)OCO2)c1nc(S(=O)(=O)Cc2ccccc2)ncc1Cl	.	.	.	.	/	50µM
O=C(CC1SC(N2CCOCC2)=NC1=O)Nc1ccc(Cl)cc1 (stereo not given)	.	.	.	.	.	50µM
COc1ccccc1NC(=O)c1ccc2nsnc2c1	.	13µM	.	.	/	.
COc1ccc(N2CCN(CCCNC(=O)C(=O)c3c(C)n(C)c4ccccc34)CC2)cc1	.	?	35.5µM	.	/	39.8µM
O=C(Cc1ccc(Br)cc1)N1CCOCC1	.	.	.	.	.	79µM
C/C(=N\N(c1ccccc1)c1ccccc1)c1ccc(N)cc1	?	22µM	/	.	/	/
O=[N+]([O-])c1ccccc1CNC1CCCc2ccccc21 (stereo not given)	?	28.2µM	56.2µM	.	.	?
O=C(Nc1cccc(-c2ccc(N3CCOCC3)nn2)c1)c1ccccc1Cl	.	.	.	.	.	.
SMILES	HP1b binding inh	JMJD2A Tudor inh	BAZ2B inh	PI5P4K alpha inh	L3MBTL1 inh	G9a block
COc1ccc(/C(N)=N/OC(=O)c2ccc([N+](=O)[O-])c(C)c2)cc1OC	.	.	.	.	.	.
CCc1nc(SCC(=O)Nc2ccc(N(C)C)cc2)c2ccccc2n1	.	.	.	.	/	10µM
O=S(=O)(Nc1nc2c(s1)CCCC2)c1ccc(Br)cc1	.	.	.	.	.	?
CN(C)c1ccc(C(CNS(=O)(=O)c2ccc3ccccc3c2)N2CCOCC2)cc1 (stereo not given)	?	?	50µM	.	.	.[0.501 µM]
Cc1ccc(C)c(NC(=O)CSc2ncc3c(n2)-c2cc(Cl)ccc2N(Cc2ccccc2F)S3(=O)=O)c1	.	.	.	/	/	.
CC1=NC(=O)C(N=Nc2cccc(O)c2)N1c1ccccc1 (stereo not given)	?	31.6µM	20µM	/	/	?
CC1CCCN(Cc2cn3c(-c4cccc(Br)c4)nnc3s2)C1 (stereo not given)	.	.	.	/	/	.
Cc1ccc(NC(=O)Cc2ccc(F)cc2)cc1	.	.	.	/	/	.[12.7 µM]
Cc1cccc(-c2nc(SCCCOc3ccccc3Cl)n3[nH]c(=O)cc3n2)c1	.	.	.	/	/	.
CCC1CCC(c2nnc(-c3ccc([N+](=O)[O-])cc3)o2)CC1 (stereo not given)	.	.	?	.	.	10µM
CC(C)N(C)C1CCN(S(=O)(=O)c2ccc3[nH]c(=O)ccc3c2)CC1	.	.	.	/	/	.
CNc1nc(NN)nc(Nc2ccccc2)n1	.	25.1µM	28.2µM	.	.[2.29 µM]	.[0.501 µM]
O=C(Cc1ccc(Cl)c(Cl)c1)Nc1ccc(S(=O)(=O)Nc2ncccn2)cc1	.	20µM	.	.	/	?
CCCC(=O)Nc1nc(-c2ccc3c(c2)CCN3S(C)(=O)=O)cs1	.	.	.	/	.	.
CCn1c(N)c(C(=O)NCCCOC)sc1=S	50.1µM	.	?	.	.	28.2µM
Cc1ccc(Cn2c(CNS(=O)(=O)c3c(C)cc(C)cc3C)nc3cccnc32)cc1	.	.	.	/	/	?
Cc1ccc(C)c(Nc2c([N+](=O)[O-])cc(C(=O)N3CC(=O)Nc4ccccc43)cc2[N+](=O)[O-])c1	?	?	25µM	.	.	18µM
CCCc1nnc(NC(=O)C2CCN(C(=O)c3ccco3)CC2)s1	.	.	.	.	/	.
O=C(NC(=S)Nc1cccc2cc(O)ccc12)c1ccco1	.	.	?	.	/	16µM
Cc1cc2occ(CC(=O)N(C)CC(=O)Nc3c(C)cccc3C)c2cc1C	.	.	.	.	.	40µM
CN(C)c1ccc(C(CNS(=O)(=O)c2ccc(F)cc2)N2CCOCC2)cc1 (stereo not given)	.	.	.	/	/	.
Cc1cc(C)cc(OCCOCCn2c(-c3ccc(Cl)cc3)nc3ccccc3c2=O)c1	.	.	.	/	/	.
Clc1ccc(-c2csc3ncnc(NCCN4CCOCC4)c23)cc1	.	.	.	.	/	.
O=c1c2cc(Cl)ccc2nc(-c2ccccc2)n1O	.	?	79µM	.	.	.
CCOC(=O)CC(=O)CSc1nc2ccccc2c(=O)n1CCc1ccccc1	.	.	.	/	/	.
